Reference: the supplement of paper PMC12645437, “Orthogonal IMiD-Degron Pairs Induce Selective Protein Degradation in Cells” (ACS Chemical Biology, 2025)
In all, about 8,300 sequences were measured (“log2 fold change of degron read counts, EGFP-low vs EGFP+ sorted cells (limma voom), compound-induced degradation”: median about -1.1, highest 2% from about 3.2 on). Many of the other results were omitted from the sample, so the highest values are more common in it than they were.

T1: CRBN, Q96SW2
T1 chain: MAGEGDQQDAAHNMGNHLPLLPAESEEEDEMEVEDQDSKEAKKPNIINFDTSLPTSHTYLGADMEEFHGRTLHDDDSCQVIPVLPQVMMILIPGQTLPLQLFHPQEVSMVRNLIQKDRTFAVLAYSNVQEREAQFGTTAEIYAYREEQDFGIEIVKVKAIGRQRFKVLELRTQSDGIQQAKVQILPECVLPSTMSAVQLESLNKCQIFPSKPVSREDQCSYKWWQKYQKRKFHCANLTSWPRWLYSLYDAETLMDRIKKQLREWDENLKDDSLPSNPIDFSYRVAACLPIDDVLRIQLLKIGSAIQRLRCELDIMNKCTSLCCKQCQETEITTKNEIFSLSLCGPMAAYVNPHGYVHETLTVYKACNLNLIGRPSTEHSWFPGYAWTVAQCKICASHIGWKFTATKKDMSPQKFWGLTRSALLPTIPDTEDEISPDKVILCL

B1: 46F_47M_49D_50I_52G_53A_54C_55F_67L_, Q9UKT9 (peptide)
chain: FMCDICGACFTQKGNLLRHIKL
B2: 46F_47W_49D_50I_52G_53A_54C_55F_67L_, Q9UKT9 (peptide)
chain: FWCDICGACFTQKGNLLRHIKL
B3: 46F_47A_49D_50I_52G_53A_54C_55F_67L_, Q9UKT9 (peptide)
chain: FACDICGACFTQKGNLLRHIKL
B4: 46F_47Y_49D_50I_52G_53A_54C_55F_67L_, Q9UKT9 (peptide)
chain: FYCDICGACFTQKGNLLRHIKL
B5: 46F_47F_49D_50I_52G_53A_54C_55F_67L_, Q9UKT9 (peptide)
chain: FFCDICGACFTQKGNLLRHIKL
B6: 46F_47S_49D_50I_52G_53A_54C_55F_67L_, Q9UKT9 (peptide)
chain: FSCDICGACFTQKGNLLRHIKL
B7: 46F_47Q_49D_50I_52G_53A_54C_55F_67L_, Q9UKT9 (peptide)
chain: FQCDICGACFTQKGNLLRHIKL
B8: 46F_47T_49D_50I_52G_53A_54C_55F_67L_, Q9UKT9 (peptide)
chain: FTCDICGACFTQKGNLLRHIKL
B9: 46F_47E_49D_50I_52G_53A_54C_55F_67L_, Q9UKT9 (peptide)
chain: FECDICGACFTQKGNLLRHIKL
B10: 46F_47C_49D_50I_52G_53A_54C_55F_67L_, Q9UKT9 (peptide)
chain: FCCDICGACFTQKGNLLRHIKL
B11: 46F_47H_49D_50I_52G_53A_54C_55F_67L_, Q9UKT9 (peptide)
chain: FHCDICGACFTQKGNLLRHIKL
B12: 46F_47R_49D_50I_52G_53A_54C_55F_67L_, Q9UKT9 (peptide)
chain: FRCDICGACFTQKGNLLRHIKL

Target: T1, CRBN, Q96SW2
Assay: log2 fold change of degron read counts, EGFP-low vs EGFP+ sorted cells (limma voom), compound-induced degradation; higher = more compound-induced degradation of the degron-EGFP fusion; degrons are variants of IKZF1/3 zinc finger 2; compound dose not given here
Conditions: Jurkat, 18 h
[1] = compound: compound 19 (5-tert-butyl-thalidomide)
[2] = compound: compound 22 (5-morpholino-thalidomide)
[3] = compound: compound 33 (diphenyl IMiD analogue)
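Note: pooled lentiviral library of zinc finger degron-EGFP fusions in mCherry-positive Jurkat cells, FACS-sorted after compound exposure, with degron abundance counted by next-generation sequencing.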

Row | Sequence | log2 fold change of degron read counts [1] | log2 fold change of degron read counts [2] | log2 fold change of degron read counts [3] | log2 fold change of degron read counts (compound: thalidomide)
1 | B1 | -1.13 | -0.637 | 1.57 | -0.555
2 | B2 | 3.31 | 3.65 | 1.33 | -0.4
3 | B3 | 2.85 | 0.596 | -0.194 | -1.27
4 | B4 | 3.33 | 3.42 | 1.9 | -0.704
5 | B5 | 3.31 | 3.14 | 1.33 | -1.14
6 | B6 | 1.95 | 1.34 | 1.4 | -0.055
7 | B7 | -0.256 | 2.12 | 1.17 | 3.3
8 | B8 | 1.04 | 1.6 | 1.21 | 0.886
9 | B9 | -0.944 | -2.76 | 0.061 | 0.157
10 | B10 | 1.6 | 1.36 | 1.87 | 0.543
11 | B11 | 1.53 | 1.18 | -0.205 | -1.25
12 | B12 | -1.25 | -1.11 | 1.03 | 0.116
